# Experimental data reported in paper PMC11062922 (Nature Chemical Biology, 2023).
# Where two headings read alike, the source gives them in different places.
# Experiments:
# Design in all cases: species or system human, MV4-11 + K-562 + COLO205 + SK-N-BE2 + OVCAR-8
# ABL1 = settings: read-out: apparent Kd, n = 1
# BCR = settings: read-out: apparent Kd, n = 1
# EPHA2 = settings: read-out: apparent Kd, n = 1
# HCK = settings: read-out: apparent Kd, n = 1
# PHKG2 = settings: read-out: apparent Kd, n = 1
# PRKAA2 = settings: read-out: apparent Kd, n = 1
# PRKX = settings: read-out: apparent Kd, n = 1
# PTK6 = settings: read-out: apparent Kd, n = 1
# ROCK2 = settings: read-out: apparent Kd, n = 1
# SRC = settings: read-out: apparent Kd, n = 1
# YES1 = settings: read-out: apparent Kd, n = 1
# RIOK2 = settings: read-out: apparent Kd; compound concentrations:100 nM and 1000 nM (sheet 'Samples'); n = 1
# CSNK1E = settings: read-out: apparent Kd; compound concentrations:100 nM and 1000 nM (sheet 'Samples'); n = 1
# CSNK1A1 = settings: read-out: apparent Kd; compound concentrations:100 nM and 1000 nM (sheet 'Samples'); n = 1
# ADCK1 = settings: read-out: apparent Kd, n = 1
# MAPK8 = settings: read-out: apparent Kd; compound concentrations:100 nM and 1000 nM (sheet 'Samples'); n = 1
# STK16 = settings: read-out: apparent Kd; compound concentrations:100 nM and 1000 nM (sheet 'Samples'); n = 1
# STK3 = settings: read-out: apparent Kd; compound concentrations:100 nM and 1000 nM (sheet 'Samples'); n = 1
# CDK17 = settings: read-out: apparent Kd; compound concentrations:100 nM and 1000 nM (sheet 'Samples'); n = 1
# [1] = compound concentrations:100 nM and 1000 nM (sheet 'Samples')
compound,measurement,setting,value
Cl.Cl.NCC(C(=O)Nc1cc(Br)c(-c2ccnc3[nH]ccc23)s1)c1ccccc1.NCC(C(=O)Nc1cc(Br)c(-c2ccnc3[nH]ccc23)s1)c1ccccc1 (stereo not drawn) [GSK1269851A],potency estimated from few doses,ABL1; [1],1040 nM
same,potency estimated from few doses,BCR; [1],90.4 nM
same,potency estimated from few doses,EPHA2; [1],505 nM
same,potency estimated from few doses,HCK; [1],554 nM
same,potency estimated from few doses,PHKG2; [1],2300 nM
same,potency estimated from few doses,PRKAA2; [1],1130 nM
same,potency estimated from few doses,PRKX; [1],1890 nM
same,potency estimated from few doses,PTK6; [1],1450 nM
same,potency estimated from few doses,ROCK2; [1],1330 nM
same,potency estimated from few doses,SRC; [1],523 nM
same,potency estimated from few doses,YES1; [1],378 nM
NCCNS(=O)(=O)c1ccc(-c2ccnc3[nH]ccc23)cc1 [GSK977617A],potency estimated from few doses,ABL1; [1],681 nM
same,potency estimated from few doses,BCR; [1],244 nM
same,potency estimated from few doses,EPHA2; [1],441 nM
same,potency estimated from few doses,HCK; [1],765 nM
same,potency estimated from few doses,PRKAA2; [1],721 nM
same,potency estimated from few doses,PRKX; [1],487 nM
same,potency estimated from few doses,RIOK2,1170 nM
same,potency estimated from few doses,ROCK2; [1],97.3 nM
same,potency estimated from few doses,SRC; [1],589 nM
same,potency estimated from few doses,YES1; [1],518 nM
Cc1cccc(-c2nc(Nc3ccncc3)c3sccc3n2)n1 [GW869641X],potency estimated from few doses,CSNK1E,418 nM
Clc1cc(Cl)cc(Nc2ccnc(Nc3cc(Cl)cc(Cl)c3)n2)c1 [GSK175726A],potency estimated from few doses,"ABL1; compound concentrations: 100 nM and 1000 nM (sheet 'Samples'), CATDS: 2.5998529843594201E-2",83.2 nM
same,potency estimated from few doses,"BCR; compound concentrations: 100 nM and 1000 nM (sheet 'Samples'), CATDS: 1.5030836072921499E-2",242 nM
same,potency estimated from few doses,"EPHA2; compound concentrations: 100 nM and 1000 nM (sheet 'Samples'), CATDS: 3.0586231323348499E-2",64 nM
same,potency estimated from few doses,"HCK; compound concentrations: 100 nM and 1000 nM (sheet 'Samples'), CATDS: 1.3478571983596799E-2",316 nM
same,potency estimated from few doses,"PHKG2; compound concentrations: 100 nM and 1000 nM (sheet 'Samples'), CATDS: 8.5028793142563602E-3",1680 nM
same,potency estimated from few doses,"PRKAA2; compound concentrations: 100 nM and 1000 nM (sheet 'Samples'), CATDS: 1.07442997812795E-2",618 nM
same,potency estimated from few doses,"PRKX; compound concentrations: 100 nM and 1000 nM (sheet 'Samples'), CATDS: 1.0278626389666701E-2",722 nM
same,potency estimated from few doses,"PTK6; compound concentrations: 100 nM and 1000 nM (sheet 'Samples'), CATDS: 9.7207770515578794E-3",894 nM
same,potency estimated from few doses,"SRC; compound concentrations: 100 nM and 1000 nM (sheet 'Samples'), CATDS: 2.4757216834404398E-2",90.3 nM
same,potency estimated from few doses,"YES1; compound concentrations: 100 nM and 1000 nM (sheet 'Samples'), CATDS: 2.3154900781863899E-2",101 nM
CN(c1ccc(NC(=O)Nc2cccc(Cl)c2)cc1)c1ccnc(N)n1.Cl [GW830707A],potency estimated from few doses,"ABL1; compound concentrations: 100 nM and 1000 nM (sheet 'Samples'), CATDS: 1.69612830125371E-2",90.3 nM
same,potency estimated from few doses,"BCR; compound concentrations: 100 nM and 1000 nM (sheet 'Samples'), CATDS: 2.64796261985909E-2",26.5 nM
same,potency estimated from few doses,"EPHA2; compound concentrations: 100 nM and 1000 nM (sheet 'Samples'), CATDS: 2.1264502158694101E-2",44.8 nM
same,potency estimated from few doses,"ROCK2; compound concentrations: 100 nM and 1000 nM (sheet 'Samples'), CATDS: 3.3185939241444598E-2",16.9 nM
same,potency estimated from few doses,"SRC; compound concentrations: 100 nM and 1000 nM (sheet 'Samples'), CATDS: 2.2534153996718501E-2",38.6 nM
same,potency estimated from few doses,"YES1; compound concentrations: 100 nM and 1000 nM (sheet 'Samples'), CATDS: 2.3597692911318701E-2",34.5 nM
CCn1c(-c2nonc2N)nc2c(C#CCN)ncc(OCCCN)c21.O=C(O)C(F)(F)F [GSK561866B],potency estimated from few doses,"ROCK2; compound concentrations: 100 nM and 1000 nM (sheet 'Samples'), CATDS: 8.7160231406383598E-2",858 nM
CC(C)N1CCC(n2cnc(-c3ccc(F)cc3)c2-c2ccnc(N)n2)CC1 [SB-223132],potency estimated from few doses,ABL1; [1],1110 nM
same,potency estimated from few doses,BCR; [1],660 nM
same,potency estimated from few doses,CSNK1A1,158 nM
same,potency estimated from few doses,CSNK1E,77.8 nM
same,potency estimated from few doses,EPHA2; [1],735 nM
same,potency estimated from few doses,HCK; [1],969 nM
same,potency estimated from few doses,PRKAA2; [1],1290 nM
same,potency estimated from few doses,PTK6; [1],1390 nM
same,potency estimated from few doses,SRC; [1],964 nM
same,potency estimated from few doses,YES1; [1],758 nM
O=C1N=C(NCCc2ccc(Cl)cc2)S/C1=C\c1ccc2ncccc2c1 [RO4498479-000],potency estimated from few doses,"ABL1; compound concentrations: 100 nM and 1000 nM (sheet 'Samples'), CATDS: 1.01576334348417E-2",536 nM
same,potency estimated from few doses,"BCR; compound concentrations: 100 nM and 1000 nM (sheet 'Samples'), CATDS: 1.6408594866795901E-2",215 nM
same,potency estimated from few doses,"EPHA2; compound concentrations: 100 nM and 1000 nM (sheet 'Samples'), CATDS: 1.41311052368837E-2",277 nM
same,potency estimated from few doses,"HCK; compound concentrations: 100 nM and 1000 nM (sheet 'Samples'), CATDS: 1.17279601666646E-2",393 nM
same,potency estimated from few doses,"PHKG2; compound concentrations: 100 nM and 1000 nM (sheet 'Samples'), CATDS: 8.2148610451916008E-3",932 nM
same,potency estimated from few doses,"PRKAA2; compound concentrations: 100 nM and 1000 nM (sheet 'Samples'), CATDS: 9.27662971485879E-3",667 nM
same,potency estimated from few doses,"PRKX; compound concentrations: 100 nM and 1000 nM (sheet 'Samples'), CATDS: 9.1029786610764794E-3",700 nM
same,potency estimated from few doses,"PTK6; compound concentrations: 100 nM and 1000 nM (sheet 'Samples'), CATDS: 1.2314432114231401E-2",357 nM
same,potency estimated from few doses,"SRC; compound concentrations: 100 nM and 1000 nM (sheet 'Samples'), CATDS: 1.16822109686501E-2",396 nM
same,potency estimated from few doses,"YES1; compound concentrations: 100 nM and 1000 nM (sheet 'Samples'), CATDS: 1.22768983688542E-2",359 nM
CN(c1ccc(NC(=O)N2CCN(CCCN3CCOCC3)CC2)cc1)c1ccnc(Nc2ccc(CS(C)(=O)=O)cc2)n1.Cl [GW830899A],potency estimated from few doses,"ABL1; compound concentrations: 100 nM and 1000 nM (sheet 'Samples'), CATDS: 2.13093198764688E-2",1300 nM
same,potency estimated from few doses,"ADCK1; compound concentrations: 100 nM and 1000 nM (sheet 'Samples'), CATDS: 2.5462418576412099E-2",867 nM
CCn1c(-c2nonc2N)nc2c(C#CC(C)(C)O)nc(OC[C@@H](N)c3ccccc3)cc21 [GSK938890A],potency estimated from few doses,"PRKX; compound concentrations: 100 nM and 1000 nM (sheet 'Samples'), CATDS: 0.16139090072401199",36.6 nM
same,potency estimated from few doses,"ROCK2; compound concentrations: 100 nM and 1000 nM (sheet 'Samples'), CATDS: 5.36427183140821E-2",1160 nM
Cl.Nc1c(C(=O)c2cccc(C#CCN3CCCCC3)c2)cnn1-c1ccc(F)cc1 [RO1154461-001],potency estimated from few doses,"ABL1; compound concentrations: 100 nM and 1000 nM (sheet 'Samples'), CATDS: 1.29854856136426E-2",806 nM
same,potency estimated from few doses,"BCR; compound concentrations: 100 nM and 1000 nM (sheet 'Samples'), CATDS: 1.8870015548456399E-2",336 nM
same,potency estimated from few doses,"EPHA2; compound concentrations: 100 nM and 1000 nM (sheet 'Samples'), CATDS: 1.6105152878217399E-2",472 nM
same,potency estimated from few doses,"HCK; compound concentrations: 100 nM and 1000 nM (sheet 'Samples'), CATDS: 1.18075673820272E-2",1060 nM
same,potency estimated from few doses,"PRKAA2; compound concentrations: 100 nM and 1000 nM (sheet 'Samples'), CATDS: 1.20335296051875E-2",1000 nM
same,potency estimated from few doses,"PTK6; compound concentrations: 100 nM and 1000 nM (sheet 'Samples'), CATDS: 1.35601917152245E-2",717 nM
same,potency estimated from few doses,"SRC; compound concentrations: 100 nM and 1000 nM (sheet 'Samples'), CATDS: 1.30987485498882E-2",787 nM
same,potency estimated from few doses,"YES1; compound concentrations: 100 nM and 1000 nM (sheet 'Samples'), CATDS: 1.4471532311659799E-2",608 nM
CNC(=O)c1ccccc1Nc1nc(Nc2ccc(N3CCOCC3)cc2)ncc1Cl.Cl [GSK1576028A],potency estimated from few doses,ABL1; [1],1640 nM
same,potency estimated from few doses,BCR; [1],781 nM
same,potency estimated from few doses,HCK; [1],676 nM
same,potency estimated from few doses,MAPK8,88.4 nM
same,potency estimated from few doses,PRKAA2; [1],688 nM
same,potency estimated from few doses,PTK6; [1],297 nM
same,potency estimated from few doses,RIOK2,2140 nM
same,potency estimated from few doses,SRC; [1],1280 nM
same,potency estimated from few doses,STK16,1770 nM
same,potency estimated from few doses,STK3,1270 nM
same,potency estimated from few doses,YES1; [1],322 nM
CN(C)CC(O)COc1ccc(Nc2nccc(-c3cnn4nc(N5CCOCC5)ccc34)n2)cc1 (stereo not drawn) [GW767488X],potency estimated from few doses,ADCK1; [1],587 nM
same,potency estimated from few doses,CDK17,200 nM
same,potency estimated from few doses,CSNK1A1,1250 nM
same,potency estimated from few doses,MAPK8,127 nM
same,potency estimated from few doses,PHKG2; [1],2250 nM
same,potency estimated from few doses,RIOK2,206 nM
same,potency estimated from few doses,ROCK2; [1],1440 nM
same,potency estimated from few doses,STK16,69.2 nM
